Experimental findings from PubChem BioAssay (NCI) are described below.

Some test systems named below: HCT-15 colon; HT29 colon; SNB-75 CNS; SNB-19 CNS; U251 CNS; PC-3 prostate; SK-MEL-5 melanoma; UACC-62 melanoma; LOX IMVI melanoma; SK-MEL-28 melanoma; SK-MEL-2 melanoma; EKVX NSCLC; SN12C renal; UO-31 renal; TK-10 renal; ACHN renal; CAKI-1 renal; A498 renal; CCRF-CEM leukemia; MOLT-4 leukemia.
Holding throughout (assay): NCI-60 one-dose screen, 48 h (100 = growth as untreated, 0 = no growth, -100 = all killed)
Conditions in all cases: 10 µM unless noted

About 83,000 compounds went through this panel and 20% of them were active in at least one assay; those are over-represented in the sample as a whole.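 Plates (96-well) were seeded with cells, treated with compound at one concentration, and incubated for 48 hours before percent growth was determined.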 Values without a mark were called inactive. Calls of active or inactive are those of the source. The calls were made as follows: active = growth percent below 10; inactive = the rest.

Turning to `CCOC(=O)C(=Cc1ccc(C#N)cc1)C(=O)OCC`, the growth is -21% (active) in the test with HCT-15 colon; -39.7% (active) in the test on HT29 colon; 42.9% in the test on SNB-75 CNS; 65.2% in the test on SNB-19 CNS; 50.3% in the test on U251 CNS; 33.3% in the test on PC-3 prostate. For the same compound, the growth with SK-MEL-5 melanoma was 59.6%; in the test with UACC-62 melanoma it was 10.6%; in the test with LOX IMVI melanoma, -54.9% (active); in the test with SK-MEL-28 melanoma, -17.7% (active); in the test with SK-MEL-2 melanoma, 42.9%; in the test with EKVX NSCLC it was 77.2%. Further, the growth was 45.9% in the test on SN12C renal; -33.9% (active) in the test on UO-31 renal; -1.52% (active) in the test on TK-10 renal; -64.7% (active) in the test with ACHN renal; 48.6% with CAKI-1 renal; 82.3% in the test on A498 renal. In addition, the growth with CCRF-CEM leukemia was 2.95% (active); in the test with MOLT-4 leukemia, 10.6%.
In the case of `O=C1Nc2ccccc2/C1=C/c1cccn1CCCCCn1c2ccccc2c(=O)c2ccccc21`, the growth in the test on HCT-15 colon is 28.9%; in the test with HT29 colon it was 89.5%; in the test with SNB-75 CNS it was 86.7%; in the test on SNB-19 CNS, 95.3%; with U251 CNS, 93.4%; in the test with PC-3 prostate it was 42%. In addition, the growth in the test on SK-MEL-5 melanoma is 32.2%; with UACC-62 melanoma, 48.2%; with LOX IMVI melanoma, 80.3%; in the test on SK-MEL-28 melanoma, 88.1%; in the test on SK-MEL-2 melanoma, 84%; with EKVX NSCLC, 71.8%. Moreover, the growth in the test with SN12C renal was 97.1%; in the test with UO-31 renal, 49.3%; in the test with TK-10 renal, 93.8%; with ACHN renal, 55.1%; with CAKI-1 renal, 65.9%; in the test on A498 renal it was 108%. Also, the growth with CCRF-CEM leukemia is 44.9%; in the test on MOLT-4 leukemia, 46%.
In the case of `Cc1ccc2c(c1)C(C)Cc1c(ncnc1-n1cnc3cc(C)ccc31)N2C` (stereo not given), the growth with HCT-15 colon was 12.3%; in the test with HT29 colon, -10.3% (active); in the test with SNB-75 CNS, 60.3%; in the test on SNB-19 CNS, 37.8%; with U251 CNS it was 6.82% (active); in the test with PC-3 prostate, 24.5%. The growth with SK-MEL-5 melanoma was -24.2% (active); with UACC-62 melanoma it was 30.6%; in the test on LOX IMVI melanoma, 25.7%; in the test with SK-MEL-28 melanoma it was 53.1%; in the test on SK-MEL-2 melanoma, -1.91% (active); in the test with EKVX NSCLC, 47.2%. For the same compound, the growth was 31.6% with SN12C renal; 31% with UO-31 renal; 48.7% in the test with TK-10 renal; 26.6% in the test on ACHN renal; 24.6% in the test on CAKI-1 renal; 12.2% with A498 renal. Further, the growth in the test with CCRF-CEM leukemia is 11.4%; in the test with MOLT-4 leukemia, 12%.
Take `COc1ccc(-c2ccc(-c3ccc(C(=N)N)cn3)o2)cc1Cl`: the growth with HCT-15 colon was 18.7%; with HT29 colon, 4.81% (active); in the test with SNB-75 CNS it was 89.3%; in the test on SNB-19 CNS, 40%; with U251 CNS it was 0.889% (active); in the test on PC-3 prostate, 46.1%. The growth was 12% in the test with SK-MEL-5 melanoma; 86.5% in the test on UACC-62 melanoma; -71% (active) in the test with LOX IMVI melanoma; 70.1% with SK-MEL-28 melanoma; 83.1% with SK-MEL-2 melanoma; 70.4% in the test on EKVX NSCLC. Also, the growth in the test with SN12C renal is 44.5%; in the test with UO-31 renal, 52.4%; in the test with TK-10 renal, 94.4%; in the test with ACHN renal it was 17.3%; in the test on CAKI-1 renal it was 40.2%; in the test on A498 renal it was 80.5%. Further, the growth is -4.6% (active) in the test on CCRF-CEM leukemia and 10.7% in the test with MOLT-4 leukemia.
As to `C[C@@H]1CC[C@@H]2[C@@H]1[C@H](OC(=O)/C=C/c1ccccc1)[C@]1(c3ccccc3)C[C@@H](NC(=O)CO)[C@@]2(C)O1`, the growth with HCT-15 colon is 91.7%; in the test with HT29 colon, 109%; in the test on SNB-75 CNS, 88%; in the test with SNB-19 CNS it was 96.2%; in the test on U251 CNS it was 88.9%; with PC-3 prostate, 78.9%. Also, the growth is 97.9% in the test with SK-MEL-5 melanoma; 71.7% in the test on UACC-62 melanoma; 96.1% in the test on LOX IMVI melanoma; 103% in the test on SK-MEL-28 melanoma; 107% in the test with SK-MEL-2 melanoma; 90.2% with EKVX NSCLC. The growth with SN12C renal is 86.8%; with UO-31 renal, 69.7%; with TK-10 renal, 112%; in the test on ACHN renal, 79.1%; with CAKI-1 renal, 70.1%; with A498 renal, -3.59% (active). Also, the growth in the test on CCRF-CEM leukemia was 99.8%; in the test on MOLT-4 leukemia, 84%.
Consider `O=C(NNc1ccccc1)c1ncc[nH]1`, for which the growth was 34.8% in the test with HCT-15 colon; 54.9% in the test on HT29 colon; 85.2% in the test with SNB-75 CNS; 96.5% in the test with SNB-19 CNS; 78.6% in the test with U251 CNS; 71.9% in the test on PC-3 prostate. Also, the growth in the test on SK-MEL-5 melanoma was 85%; in the test on UACC-62 melanoma it was 10.9%; in the test on LOX IMVI melanoma, 1.27% (active); in the test with SK-MEL-28 melanoma, 40.7%; with SK-MEL-2 melanoma, 78.2%; in the test with EKVX NSCLC, 60.2%. The growth was 72% in the test with SN12C renal; 12.3% with UO-31 renal; 77.9% in the test with TK-10 renal; 14.5% in the test on ACHN renal; 3.43% (active) in the test with CAKI-1 renal; 98.3% in the test on A498 renal. In addition, the growth is 32.7% in the test on CCRF-CEM leukemia and 27.3% in the test with MOLT-4 leukemia.
As to `COc1ccccc1/C=C1\COc2ccc(O)cc2C1=O`, the growth in the test on HCT-15 colon was 48.7%; with HT29 colon, 51.6%; in the test with SNB-75 CNS it was 96%; with SNB-19 CNS, 90.6%; in the test on U251 CNS it was 62.3%; with PC-3 prostate, 75.8%. In addition, the growth in the test on SK-MEL-5 melanoma was 66.5%; in the test with UACC-62 melanoma, 69.1%; in the test with LOX IMVI melanoma, 34.6%; in the test on SK-MEL-28 melanoma it was 101%; in the test on SK-MEL-2 melanoma, 93.5%; with EKVX NSCLC, 102%. In addition, the growth was 72% in the test on SN12C renal; 74.6% in the test on UO-31 renal; 93.3% in the test on TK-10 renal; 57.8% in the test with ACHN renal; 68.1% in the test on CAKI-1 renal; 109% with A498 renal. Moreover, the growth in the test on CCRF-CEM leukemia is 6.4% (active); with MOLT-4 leukemia, 21%.
